TDP1 block – TDP1 (human) enzyme inhibition; recombinant TDP1, AlphaScreen DNA substrate cleavage; Potency, µM (top dose mostly 130 µM), actives largely listed as inhibitors; actives 0.28% (n = 350,000); AID 485290; further: nearly all actives have a fitted effect of over 40% in size
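Steps: enzyme plus compound, 15 min RT; add biotin/phosphotyrosine-FITC oligonucleotide (15 nM final), react 5 min; add donor/acceptor beads (10 ug/ml final), 10 min; read AlphaScreen. Tdp1 at 1 nM final.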
KDM4E inh – inhibitors of human JMJD2E histone demethylase; AID 2147; Potency, µM (highest dose often 57.1 µM), hits mostly inhibitors; B2RXH2; actives 1.6% (n = 230,000); JMJD2E catalytic domain, FDH-coupled NADH fluorescence (FDH is formaldehyde dehydrogenase); further: nearly all actives have a fitted effect of over 50% in size
KAT2A inh – blocks human GCN5L2 histone acetyltransferase; Q92830; GCN5L2 HAT assay, ThioGlo1 CoA-SH fluorescence; Potency, µM (series often up to 58.9 µM), actives largely listed as inhibitors; actives 0.21% (n = 390,000)
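Preincubate 20nM GCN5L2 with compound 15 min, RT → add 50uM ThioGlo1 + 75uM H3(1-25) + 70uM acetyl-CoA → read fluorescence 0 and 20 min. Primary qHTS; fluorescent artifacts likely.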
APEX1 inh – inhibitors of human APE1 endonuclease. recombinant APE1, TAMRA/BHQ-2 abasic DNA cleavage fluorescence. Potency, µM (doses to about 65.8 µM), actives largely listed as inhibitors. actives 0.35% (n = 350,000); further: nearly all actives have a fitted effect of over 55% in size
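Incision of a quenched TAMRA/BHQ-2 THF abasic-site duplex (50 nM) by 0.75 nM APE1, after 15 min compound preincubation, measured as fluorescence increase over three 60 s reads. Values normalized to buffer, DMSO and NSC13755 control wells.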
BLM helicase inh – Bloom syndrome helicase (human) inhibition. actives 0.2% (n = 350,000). AID 2528. P54132. Potency, µM (titrated, usually from 56.1 µM), actives largely listed as inhibitors. recombinant BLM DNA unwinding, fluorescence dequenching; further: nearly all actives have a fitted effect of over 35% in size
RECQ1 inh-1 – RECQ1 (human) helicase inhibition | P46063 | RECQ1 DNA unwinding, red fluorescence kinetic read | Potency, µM (doses to about 57.3 µM), hits mostly inhibitors | actives 0.54% (n = 240,000); further: nearly all actives have a fitted effect of over 30% in size
Target sequence (P46063 whole entry, looked up): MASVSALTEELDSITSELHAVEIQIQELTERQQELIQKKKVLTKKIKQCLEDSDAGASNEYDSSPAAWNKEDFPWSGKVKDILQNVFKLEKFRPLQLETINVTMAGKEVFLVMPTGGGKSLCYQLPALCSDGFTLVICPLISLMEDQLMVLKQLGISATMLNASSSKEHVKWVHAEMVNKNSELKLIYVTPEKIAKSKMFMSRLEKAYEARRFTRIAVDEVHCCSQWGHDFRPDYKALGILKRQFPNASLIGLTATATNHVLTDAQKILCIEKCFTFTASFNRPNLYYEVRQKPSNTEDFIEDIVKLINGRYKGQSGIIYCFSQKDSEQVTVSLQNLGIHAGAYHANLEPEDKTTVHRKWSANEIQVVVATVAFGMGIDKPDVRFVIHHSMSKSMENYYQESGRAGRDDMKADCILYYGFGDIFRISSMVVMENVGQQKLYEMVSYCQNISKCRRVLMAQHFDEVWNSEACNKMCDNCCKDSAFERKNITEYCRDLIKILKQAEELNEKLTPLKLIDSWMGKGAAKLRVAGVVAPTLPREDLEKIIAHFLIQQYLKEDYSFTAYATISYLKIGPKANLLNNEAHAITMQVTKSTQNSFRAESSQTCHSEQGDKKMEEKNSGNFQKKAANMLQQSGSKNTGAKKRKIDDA
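50 nM RECQ1T1 preincubated 15 min with compound in Tris pH 8.0 buffer with MgCl2, DTT, Tween-20 and 2.5 ug/ml poly(dI-dC); started with 200 nM TAMRA/BHQ-2 forked duplex and 2 mM ATP. Unwinding read as fluorescence (525/598 nm), two reads 2 h apart.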
RECQ1 inh conf – confirmation of human RECQ1 helicase inhibitors; actives 28% (n = 610); AID 2708; RECQ1 helicase DNA unwinding, fluorescence; Potency, µM (titrated, usually from 229 µM), most hits filed as inhibitors; shares compounds with RECQ1 inh-1; further: nearly all actives have a fitted effect of over 45% in size
RECQ1 ADP FP – ADP displacement flagged in RECQ1 inhibitor counter-screen; ADP fluorescence polarization displacement counterscreen; Potency, µM (series often up to 228 µM), hits mostly inhibitors; shares compounds with RECQ1 inh-1; actives 27% (n = 530); further: nearly all actives have a fitted effect of over 45% in size
RECQ1 inh-2 – confirmation of human RECQ1 helicase inhibitors | actives 15% (n = 1,100) | shares compounds with RECQ1 inh-1 | Potency, µM (series often up to 119 µM), hits mostly inhibitors | recombinant RECQ1 DNA unwinding, red fluorescence; further: nearly all actives have a fitted effect of over 50% in size
Numbers stand for hits; - = inactive; ? = inconclusive; . = no result given; ! = a repeat was not active; [ ] = dose if it differs, or a comment. Shown is part of a subset that was picked to be rich in hits. Unless noted, the call rests on the fitted dose curve; in most records, active means well fitted curve in the direction sought with a large enough effect; inconclusive means small, poorly fitted or top-dose-only effect, or another doubt; inactive means no such curve, though single readings can be large; an effect the other way counts as inactive or inconclusive.

SMILES | TDP1 block | KDM4E inh | KAT2A inh | APEX1 inh | BLM helicase inh | RECQ1 inh-1 | RECQ1 inh-2 | others
COn1c(SCc2cccc(Cl)c2)nc2ccccc2c1=O | - | - | - | - | - | 7.08µM | - | RECQ1 inh conf=-;RECQ1 ADP FP=?
CCCN(CCC)CCCNC(=O)C1CCN(c2nc3ccc(CC)cc3s2)CC1 | - | . | - | . | - | . | .
COC(=O)c1c(N)n(-c2ccc(NC(C)=O)cc2)c2nc3ccccc3nc12 | - | ? | - | - | - | - | .
Nc1ccc(C(=O)OCC(=O)N2c3ccccc3Sc3ccccc32)cc1[N+](=O)[O-] | - | - | - | - | - | 28µM | -
COc1cc(Cl)c(C)cc1NC(=O)CSCc1nc(-c2ccc(OC)c(OC)c2)no1 | - | . | - | . | - | . | .
COC(=O)C1=C(C(=O)OC)[C@@H]2N(Cc3ccccc3)c3ccccc3[C@@]23C[C@@H](C(=O)OC)N(S(=O)(=O)c2ccc4c(c2)OCCN4C)C3=N1 | -[21 µM] | -[11.4 µM] | . | -[12.4 µM] | -[12.4 µM] | ? | .
CNc1ccccc(C(=O)/C=C/c2ccccc2OC)c1=O | - | ? | - | - | - | 25.1µM | ?
Cc1ccc(S(=O)(=O)N2[C@@H](c3ccc(Cl)cc3)C(C(=O)O)=CC[C@H]2c2ccc(C(C)C)cc2)cc1 | - | . | ? | - | . | . | .
COc1ccc(C2Nc3ccccc3C(=O)N2Cc2ccccc2)cc1COc1ccccc1F (stereo unspecified) | - | . | . | . | . | . | .
CCn1c(SCc2nnc(-c3ccccc3)o2)nnc1-c1ccc(S(=O)(=O)N2CCCC2)cc1 | - | - | - | - | - | - | .
C/C=C\C1=C(CO)[C@H](O)[C@H]2O[C@H]2[C@H]1O | -[21 µM] | . | . | -[12.4 µM] | -[12.4 µM] | -[11.5 µM] | .
N#Cc1c(-c2ccc(F)c(Br)c2)no[n+]1[O-] | . | . | . | - | . | . | .
CC(C)OC(=O)CC(=O)c1sc2nc3c(cc2c1N)CN(C)CC3 | . | ? | - | - | - | 13µM | -
Cc1ccc(-c2c(C3C4C=CCCC4(C)C(=O)N3Cc3ccccc3)ccc3ccccc23)cc1 (stereo unspecified) | - | . | . | - | - | - | .
C=CCN1c2ccccc2[C@]23C[C@@H](C(=O)OC)N(C(=O)COCc4ccccc4)C2=NC(C(=O)OC)=C(C(=O)OC)[C@H]13 | -[21 µM] | -[11.4 µM] | . | -[12.4 µM] | -[12.4 µM] | -[11.5 µM] | .
CC(C)=CCC/C(C)=C/CO/N=C1/C[C@@H](O)[C@@H](O)[C@@H]2[C@@H]3C(=O)N(C4CCCCC4)C(=O)[C@H]3CC[C@@H]12 | -[21 µM] | . | . | -[12.4 µM] | -[12.4 µM] | -[11.5 µM] | .
Cc1cc(OCC(F)(F)C(F)(F)C(F)(F)C(F)(F)C(F)(F)C(F)F)nc(N)n1 | - | - | - | - | - | 28µM | -
CC(C)=C(C#N)c1nc2ccccc2s1 | - | - | - | - | - | 10µM | -
Cc1ccc(C(=O)c2cc([N+](=O)[O-])ccc2N2CCCCC2)c(C)c1 | - | - | - | - | - | 1.58µM | -
O=c1c2c(O)cc(O)cc2oc2ccc(O)c(O[C@@H]3O[C@H](CO)[C@@H](O)[C@H](O)[C@H]3O[C@H]3O[C@H](CO)[C@@H](O)[C@H](O)[C@H]3O)c12 | . | . | - | - | . | . | .
O=C(CNC(=O)c1cccc(Cl)c1)OC(C(=O)Nc1cc(C(F)(F)F)ccc1Cl)c1ccccc1 (stereo unspecified) | - | . | . | . | . | . | .
COc1cc(/C=N/Nc2nc3ccccc3s2)ccc1OC(=O)c1ccccc1F | - | - | - | - | - | - | .
O=C1NN(c2cccc(Br)c2)C(=O)/C1=C/c1ccc(-c2cc([N+](=O)[O-])ccc2O)o1 | . | - | - | - | - | 20µM | . | RECQ1 inh conf=63.1µM
COc1ccc(-n2nnnc2SCC(=O)c2ccc(O)c(O)c2)cc1 | - | 11µM | - | ? | - | 13µM | 7.1µM
Cn1c(=O)n(-c2ccc(F)c(Cl)c2)c(=O)c2sc3ccccc3c21 | - | . | - | . | - | . | .
SMILES | TDP1 block | KDM4E inh | KAT2A inh | APEX1 inh | BLM helicase inh | RECQ1 inh-1 | RECQ1 inh-2 | others
O=C(CC(C(=O)O)P(=O)(c1ccccc1)c1ccccc1)c1ccc(Br)cc1 (stereo unspecified) | - | - | - | - | - | - | . | RECQ1 inh conf=-;RECQ1 ADP FP=-
COc1ccccc1-n1c(SCC(=O)Nc2cccc3ccccc23)nc(O)cc1=O | - | - | - | - | - | ? | -
COCC(=O)N(C)C1(c2nnnn2CCOC(=O)Nc2cccc3ccccc23)CCCC1 | . | ? | - | - | - | 32µM | -
O=C(CC(Sc1ccc(Br)cc1)C(=O)O)c1ccc(Br)cc1 (stereo unspecified) | . | . | - | - | - | . | .
Cc1cc2cc(C(c3nnnn3Cc3ccco3)N3CCc4ccccc43)c(=O)[nH]c2cc1C (stereo unspecified) | - | ? | - | ? | - | ? | -
OC1OC[C@H](O)[C@@H](O)[C@@H]1O (stereo partly specified) | - | . | - | ? | - | - | .
Cc1coc2cc3oc(=O)c(CC(=O)NCc4ccccc4)c(C)c3cc12 | - | . | - | . | - | . | .
CCOc1ccc(NC(=O)CN2CCSc3ccc(S(=O)(=O)N4CCCC4)cc32)cc1 | - | . | - | . | - | . | .
COc1ccc(Cn2nnnc2C(c2cccnc2)N2CCN(c3ccc(O)cc3)CC2)cc1 (stereo unspecified) | - | - | - | - | - | 1.3µM | - | RECQ1 inh conf=-;RECQ1 ADP FP=-
CCCOc1cccc(C2C(C(=O)c3cc4ccccc4o3)=C(O)C(=O)N2c2cc(C)on2)c1 (stereo unspecified) | - | . | ? | - | - | . | .
O=C(NCc1ccc(F)cc1)c1cc(-c2cccs2)on1 | - | - | - | - | - | - | .
COCCOC(=O)c1c(NC(=O)CN2CCc3ccccc32)sc(C(N)=O)c1C | - | - | - | - | - | 20µM | -
O=C(O)/C(=C\c1ccc(C(F)(F)F)cc1)c1ccc(S(=O)(=O)N2CCCC2)s1 | - | . | - | - | . | . | .
CC(=O)Nc1c([N+](=O)[O-])cc(C)c(Cl)c1[N+](=O)[O-] | - | - | - | - | - | - | .
CC(=O)OC1CCC2C3CCc4cc(O)ccc4C3CCC12C (stereo unspecified) | - | - | - | . | - | 16µM | . | RECQ1 inh conf=-;RECQ1 ADP FP=8.9µM
NC(=O)c1ccc(NC(=O)C2CCN(S(=O)(=O)Cc3ccccc3)CC2)cc1 | - | . | - | . | - | . | .
CC(C)(C)n1ncc2c(=O)n(Cc3ccc(-c4ccccc4C#N)cc3)cnc21 | . | . | . | - | . | . | .
O=C(COC(=O)CCC(NC(=O)OCc1ccccc1)C(=O)OCC(=O)Nc1ccccc1)Nc1ccccc1 (stereo unspecified) | - | - | - | - | - | ? | -
